# Laboratory results as given in PubChem BioAssay (NCI).
# Compounds without any hit were thinned out: in the full panel of roughly 83,000, 20% have a hit.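 Step 1: grow cells in 96-well plates. Step 2: add test compound at a single concentration. Step 3: incubate 48 h. Step 4: record percent growth.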 A number with no mark means an inactive call. Active and inactive are the calls of the source. The calls were made as follows: active = growth percent below 10; inactive = the rest.
# Test system: UACC-257 melanoma
# Assay: NCI-60 one-dose screen, 48 h (100 = growth as untreated, 0 = no growth, -100 = all killed)
# Details: 10 µM unless noted
row,Compound,growth
1,CCCCCSB(SCCCCC)c1ccccc1,94.4%
2,c1ccc(CNc2ccc3nc(CCC4CCCCC4)[nH]c3c2)cc1,74.2%
3,S=c1ssnc1-c1cccs1,107%
4,O=C(/C=C/c1ccc(Br)cc1)c1ccc(-n2cc(CN3CCN(c4cc5c(cc4F)c(=O)c(C(=O)O)cn5C4CC4)CC3)nn2)cc1,95.8%
5,COc1ccc(Cc2cnc(NC(=O)c3sc4ccccc4c3Cl)s2)cc1,49.8%
6,N#C/C(=C\c1ccc(Cl)cc1Cl)C(=O)Nc1ncc(Cc2ccc(Cl)c(Cl)c2)s1,93.2%
7,N#Cc1c(-c2cccc([N+](=O)[O-])c2)cc(-c2ccc(Nc3nc(Nc4ccc(F)cc4)nc(Nc4ccc(F)cc4)n3)cc2)nc1N,107%
8,O=C(CCCCCCN1CC(=O)N2[C@@H](c3ccc(Cl)cc3)c3[nH]c4ccccc4c3C[C@H]2C1=O)NO,79.7%
9,CCCCCCCCn1ccc2cc(NC(=O)Cn3cc(CN4CCC(C)CC4)nn3)ccc21,-35.8% (active)
10,CCCC(O)Cn1ncc(C(=O)OCC)c1NC(=O)NCc1cccc(F)c1 (stereo not given),85.2%
11,COc1cc2c3c(c1O)-c1ccccc1[C@@H]1OC(=O)N(CC2)[C@H]31,95.6%
12,C/C(=C(/c1ccc(Cl)cc1)c1ccc(OCCCN(C)C)cc1)c1ccc(Cl)cc1,103%
13,Cc1cc(C(=O)Nc2cc(Nc3ncccc3-c3ncnc4nc[nH]c34)ccc2F)cc(C(F)(F)F)c1,10.7%
14,CCOC(=O)NN1CC(O)=C(c2nc(-c3ccc(Br)cc3)cs2)C1=N,96.4%
15,O=C1C(Cl)=C(NCCN2CCOCC2)C(=O)c2ncccc21,-92.8% (active)
16,O=C(Nc1ccc(F)cc1)Nc1ccccc1CNc1nc(Nc2ccc(OCCN3CCCC3)cc2)ncc1Cl,5.96% (active)
17,C[C@H]1[C@H](C)CC[C@]2(C(=O)O)CC[C@]3(C)C(=CC[C@@H]4[C@@]5(C)C[C@@H](Cc6cn([C@@H]7O[C@H](CO)[C@@H](O)[C@H](O)[C@H]7O)nn6)[C@H](O)C(C)(C)[C@@H]5CC[C@]43C)[C@H]12,90.2%
18,COC(=O)c1ccc2c(c1)c1c(C)c3ccncc3c(C)c1n2C,1.45% (active)
19,COc1cc(C(=O)c2c(-c3ccccc3)oc3c(OC)cccc23)cc(OC)c1O,71.4%
20,C=C1C(=O)O[C@H]2[C@H]1CC/C(CNC(=O)c1cc3ccccc3[nH]1)=C\CC[C@@]1(C)O[C@@H]21,-49.2% (active)

row,Compound,growth
1,O=P(O)(O)OCC1OC(n2cnc3c(NCc4ccccc4)ncnc32)C(O)C1O (stereo not given),115%
2,CCN(CC)CCCNCc1cc(-c2ccccc2)nc2cc(Cl)ccc12,-76.8% (active)
3,COc1cc2nc(Nc3cccc(F)c3)nc(Nc3cc(C)[nH]n3)c2cc1OC,-62.4% [20 µM] (active)
4,CCC/C(=N\NC(N)=O)C(OC)OC,103%
5,O=C1c2cc3c(cc2-c2c1c1ccc(Cl)cc1c(=O)n2C[C@H](O)CO)OCO3,-36% (active)
6,CCSC1=CC(=O)c2ccccc2C1=O,83.1%
7,COc1cc(-c2nc3occn3c2-c2ccnc(NCCCNS(=O)(=O)c3ccccc3)n2)ccc1F,41.4%
8,COC1=CC(c2ccc[nH]2)=N/C1=C\c1[nH]c(C)c(CC(=O)OCc2ccccc2)c1C,-25% (active)
9,O=C(CSc1nnc2sc(Nc3cccc(Cl)c3)nn12)c1ccc(F)cc1,102%
10,COc1ccc(C2=Nc3c(N)ncnc3NC(c3cccc(Nc4ccnc5cc(C(F)(F)F)ccc45)c3)C2)cc1 (stereo not given),74.9%
11,Nc1c(C(=O)Nc2cccc3ncccc23)sc2nc3c(cc12)C(=O)CCC3,41.6%
12,C#CCn1cnc2c(Nc3cccc(NC(=O)CCl)c3)ncnc21,28.4%
13,COc1cc2oc(-c3cccc(NC(=O)c4ccc5c(c4)OCO5)c3)cc(=O)c2c(OC)c1OC,77.3%
14,CCOC(=O)CSc1nc2sc3c(c2c(=O)n1-c1ccc([N+](=O)[O-])cc1)CCCCC3,89%
15,Cn1cc(-c2nn3cc(-c4ccccc4)nc3s2)c2ccccc21,76.9%
16,C=C1C(=O)O[C@H]2[C@H]1CC/C(COC(=O)NCCCCCCCCNC(=O)OC/C1=C/CC[C@@]3(C)O[C@H]3[C@H]3OC(=O)C(=C)[C@@H]3CC1)=C\CC[C@@]1(C)O[C@@H]21,-55.1% (active)
17,Oc1c(I)cc(-c2nc3ccccc3s2)cc1CN(Cc1ccccn1)Cc1ccccn1,0.435% (active)
18,Cc1ncc(C(=O)Nc2ccc(CN3CCN(C)CC3)c(C(F)(F)F)c2)cc1C#Cc1cnc(N)c2ccncc12,-75.2% (active)
19,O=C1/C(=C/c2ccc(C(F)(F)F)cc2)COc2ccc(O)c(O)c21,25.3%
20,O=C1N[C@@H]2[C@@H](O)[C@@H](O)[C@H](O)C[C@H]2c2cc3c(c(O)c21)OCCO3,-22.2% (active)
